Source: PubChem BioAssay (several laboratories)
GIRK2 act = Activators of human GIRK2-containing channels | P48051 | HEK293 GIRK2/NPY4 cells, thallium flux fluorescence | activation (% efficacy), % for hits at 75 µM | 34,000 tested, under 10 active | AID 1259324;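 active = primary screen hit, no activity in plain HEK293 cells, and in GIRK2-only cells above 5% efficacy rising with concentration; inactive = the rest, including fluorescent compounds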;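 note: efficacy is normalized control-subtracted fluorescence 15 s after thallium addition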
Target sequence (P48051 whole entry, looked up): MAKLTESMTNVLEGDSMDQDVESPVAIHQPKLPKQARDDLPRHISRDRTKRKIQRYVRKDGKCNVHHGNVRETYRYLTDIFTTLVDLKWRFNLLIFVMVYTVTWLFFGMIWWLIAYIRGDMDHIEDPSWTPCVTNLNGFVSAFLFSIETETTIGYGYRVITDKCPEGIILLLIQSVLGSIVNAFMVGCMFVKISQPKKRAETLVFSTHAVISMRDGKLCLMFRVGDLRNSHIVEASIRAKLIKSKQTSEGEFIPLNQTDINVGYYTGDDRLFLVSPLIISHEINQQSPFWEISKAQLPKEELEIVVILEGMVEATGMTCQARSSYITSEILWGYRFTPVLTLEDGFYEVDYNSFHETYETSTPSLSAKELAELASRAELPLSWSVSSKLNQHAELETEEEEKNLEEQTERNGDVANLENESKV
GluA2 TARP mod = GluA2-stargazin AMPA receptor complex modulation | HEK293 GluA2+stargazin, membrane potential dye (FDSS), glutamate EC50; hits were called plate by plate, in both directions | calls only at 30 µM | actives 3.5% (n = 40,000) | AID 1259245;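 active = any of four per-well response measures lying three or more SD from its plate-wide compound average, in either direction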
Starred values were filed as active, the others as inactive; i = inactive; . = no result given; + = active, no number; [ ] = dose if it differs, or a comment. Only a selection was taken, and hits are over-represented in it overall.

SMILES	GIRK2 act	GluA2 TARP mod
Cc1ccc(S(=O)(=O)NCCn2nc(C)c(Cl)c2C)cc1C	i	+
CC(C)(C)c1cc(NC(=O)Cc2ccccc2Cl)n(CCO)n1	i	i
COc1ccc(CCNC(=O)N(Cc2ccccn2)Cc2ccco2)cc1	i	.
COc1cc([N+](=O)[O-])ccc1NC(=O)c1ccc(=O)n(Cc2cccc(Cl)c2)c1	i	+
COc1cc2ccccc2cc1C(=O)Nc1nnc(-c2cc(C)n(C)n2)o1	i	i
CCN1CCc2c(sc(NC(=O)c3c(F)cccc3F)c2-c2nc3ccccc3s2)C1	.	i
O=C(C1=COCCO1)N(CCN1CCOCC1)c1nc2ccccc2s1	.	i
O=C(Nc1nc(-c2cccnc2)cs1)C1CCN(S(=O)(=O)c2ccc(Cl)s2)CC1	.	+
Cc1cc(NC(=O)c2cccc([N+](=O)[O-])c2)ccc1N1CCCCC1=O	i	i
COc1ccccc1CNC(=O)CCc1csc(NC(=O)c2ccc(Cl)cc2)n1	i	+
CN(C)CCNC(=O)C(=O)Nc1ccc([N+](=O)[O-])cc1	.	i
Cc1ccccc1Cn1cc(C(=O)Nc2c(C)cccc2C)ccc1=O	i	+
O=C(Cc1ccc(F)cc1)NCCC(O)c1ccccc1 (stereo not drawn)	i	i
Cn1c(=O)c2c(nc(N=Nc3c(O)[nH]c4ccccc34)n2Cc2ccccc2)n(C)c1=O	.	i
COc1ccc(CCS(=O)(=O)NCC2CCN(C3CCCC3)CC2)cc1	i	+
COc1ccc(Nc2nc(C)c([N+](=O)[O-])c(N3CCCC3)n2)c(OC)c1	i	i
COc1nn(C)cc1-c1nnc(SCC(=O)N2CCCCC2)n1C	i	i
Cc1cc(C)c(S(=O)(=O)NCC(O)(c2ccccc2)C(F)(F)F)cc1C (stereo not drawn)	i	i
COCCNC(=O)C(=O)Nc1c2c(nn1-c1ccc(Cl)cc1)CS(=O)(=O)C2	.	+
Cc1cccc(CN(c2ccc3c(c2)OCO3)S(=O)(=O)c2ccc3nncn3c2)c1	i	+
C=CCN1CC(c2nc3ccccc3n2Cc2c(C)c(C)cc(C)c2C)CC1=O (stereo not drawn)	.	+
O=C(CCCS(=O)(=O)c1ccc(Cl)cc1)Nc1nc(-c2cc([N+](=O)[O-])cs2)cs1	.	i
COc1ccccc1-c1nnc(NC(=O)c2ccc(C(C)=O)cc2)o1	.	i
CC1CCN(c2ccc(N3CCN(C(=O)c4cccs4)CC3)nn2)CC1	i	i
Cc1cc(C(=O)N2CCN(C)CC2)nn1CC(=O)NC(C)CCc1ccccc1 (stereo not drawn)	i	i
SMILES	GIRK2 act	GluA2 TARP mod
COc1ccc(CCNC(=O)CC2CCCCN2S(=O)(=O)c2ccccc2)cc1 (stereo not drawn)	.	i
CSc1ccccc1CN1CCC(CNC(=O)/C=C/c2ccc3c(c2)OCO3)CC1	i	i
Cc1cc(C)cc(OCCNC(=O)c2cccs2)c1	i	i
CSc1nn(CC(=O)Nc2c(C)cccc2C)c(N)c1S(C)(=O)=O	i	+
COc1ccc(CNC(=O)Cn2nc3c(c2NC(=O)c2ccc(C)c(C)c2)CSC3)cc1	i	i
COc1ccc(C)cc1NC(=O)c1ccc(=O)n(Cc2cc(C)ccc2C)c1	i	i
O=C(Nc1ccc(-c2ccc(N3CCOCC3)nn2)cc1)Nc1cccc(Cl)c1	i	+
O=C(CCc1csc(NS(=O)(=O)c2ccccc2)n1)Nc1ccc(OC(F)(F)F)cc1	i	i
Cc1ccc(OCC(=O)NCC(c2cccc3ccccc23)N2CCOCC2)cc1 (stereo not drawn)	i	i
CC(=O)NCCc1nc2ccccc2n1Cc1cccc(Cl)c1	.	i
COc1ccc(Cl)cc1NC(=O)C(=O)NCCOc1ccc(F)cc1	i	.
CCOCC(=O)Nn1cnc2c(cnn2C(C)(C)C)c1=O	.	+
CC(C)N(C(=O)C(=O)c1c[nH]c2ccccc12)C(C)C	.	i
COc1ccc(-c2ccc(=O)n(CCNS(=O)(=O)c3c(C)cc(C)cc3C)n2)cc1	.	i
O=C(c1cccc([N+](=O)[O-])c1)N(C(=O)N1CCCCC1)c1cccc(Cl)c1	i	i
O=S(=O)(NCC(O)c1ccc(C(F)(F)F)cc1)c1ccc(Br)s1 (stereo not drawn)	.	+
Cc1ccc(CN2C(=O)CC(N3CCOCC3)C2=O)cc1 (stereo not drawn)	i	i
O=C(CC1CCCCN1S(=O)(=O)c1ccccc1)NC1CCCCCC1 (stereo not drawn)	.	+
O=C(CCn1nc(-c2ccc(Cl)cc2)c2ccccc2c1=O)NC1CCCCC1	.	+
O=C(c1ccc([N+](=O)[O-])cc1)c1cc2ccccc2o1	.	i
O=C(Nc1c(Cl)cccc1Cl)C1CCCCC1	.	+
O=C(NCc1cccs1)C(=O)NCC1CCN(Cc2cccs2)CC1	i	i
CCn1nccc1C(=O)Nc1ccc2c(c1)OCCO2	i	i
O=C(c1ccccc1F)N1CCC(CNS(=O)(=O)c2ccc(C(F)(F)F)cc2)CC1	i	i
COc1ccc(NC(=O)C(C)Sc2nnnn2-c2ccc(OC)cc2)cc1 (stereo not drawn)	.	i
SMILES	GIRK2 act	GluA2 TARP mod
CCOC(=O)CCC(=O)Nc1cccc(N2CCCC2=O)c1	i	i
CN1C(=O)Cc2cc(NC(=O)/C=C/c3ccccc3)ccc21	i	+
O=C(c1ccc(Cl)c(S(=O)(=O)N2CCOCC2)c1)N1CCc2ccccc21	.	+
O=C(NCCN1CCOCC1)C(=O)Nc1ccc(F)c([N+](=O)[O-])c1	i	i
CN(Cc1ccccc1)c1nc2c(c(=O)[nH]c(=O)n2C)n1CC(O)c1ccccc1 (stereo not drawn)	.	i
COc1ccc(C(=O)Nc2nnc(-c3cc(C)n(C)n3)o2)cc1OC	i	+
CCOC(=O)c1sc(NC(=O)C2CCCN2S(C)(=O)=O)c(C(=O)OCC)c1C (stereo not drawn)	i	i
COc1cccc(C(=O)NCC#CCOc2cccc(C(F)(F)F)c2)c1OC	i	.
COc1cc(OC)cc(C(=O)N2CCN(c3ccc(-c4ccncc4)nn3)CC2)c1	i	+
O=C(Nc1ccc2cn[nH]c2c1)C1CN(C(=O)c2cnccn2)C1	i	i
COc1ccc(C)c2sc(N(CC3CCCO3)C(=O)c3ccnn3C)nc12 (stereo not drawn)	i	.
O=C(CSc1nc(-c2ccco2)cc(C(F)(F)F)n1)N1CCSCC1	.	i
Cc1ccc(S(=O)(=O)N(C)c2ccc(C(=O)NC(C)C)cc2)cc1	i	i
Cc1cc(C(=O)Nc2ccc3c(c2)OCC(C)(C)C(=O)N3C)c(C)o1	i	i
COc1cccc(C(CNC(=O)COc2ccccc2)N2CCOCC2)c1 (stereo not drawn)	i	+
Cc1ccc(C)c(OCC(=O)Nc2c(C)cccc2C(C)C)c1C	i	+
